Test systems include SK-MEL-2 melanoma; SN12C renal; TK-10 renal; ACHN renal; A498 renal; CCRF-CEM leukemia; MOLT-4 leukemia; SR leukemia; RPMI-8226 leukemia; OVCAR-8 ovarian; OVCAR-5 ovarian; OVCAR-4 ovarian; SK-OV-3 ovarian; OVCAR-3 ovarian; HS 578T breast; NCI/ADR-RES ovarian; UO-31 renal; IGROV1 ovarian; EKVX NSCLC; CAKI-1 renal.
What all share (test): NCI-60 one-dose screen, 48 h (100 = growth as untreated, 0 = no growth, -100 = all killed)
Holding throughout (settings): 10 µM

SMILES strings stand for the structures. This is part of a sample that, as a whole, favours compounds with a hit. Of some 83,000 tested, about 20% had one in any assay.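 48-hour exposure, single concentration, 96-well plates; percent growth endpoint where 0 means no net growth. Active: below 10.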 Unmarked numbers belong to inactive results. Active and inactive are the calls of the source.

Turning to `CC(=O)Nc1ccc(S(=O)(=O)N/N=C(\C)c2ccc(C)cc2C)cc1`, the growth is 93.1% with SK-MEL-2 melanoma; 110% with SN12C renal; 108% in the assay on TK-10 renal; 95.3% in the assay on ACHN renal; 112% in the assay on A498 renal; 103% in the assay on CCRF-CEM leukemia. The growth is 97.7% in the assay with MOLT-4 leukemia; 113% in the assay with SR leukemia; 104% in the assay with RPMI-8226 leukemia; 98.5% in the assay with OVCAR-8 ovarian; 98.4% in the assay with OVCAR-5 ovarian; 102% in the assay on OVCAR-4 ovarian. In addition, the growth with SK-OV-3 ovarian was 98.5%; in the assay on OVCAR-3 ovarian, 111%; in the assay with HS 578T breast, 134%; in the assay with NCI/ADR-RES ovarian, 112%.

In the case of `Cc1cn(-c2cccc(NC(=O)c3ccc(C)c(Nc4nccc(-c5cccnc5)n4)c3)c2)cn1`, the growth in the assay on SK-MEL-2 melanoma is 75.8%; in the assay with SN12C renal, -4.51% (active); with UO-31 renal, -22.6% (active); in the assay on TK-10 renal it was -46.3% (active); in the assay with ACHN renal, -31.9% (active); with CCRF-CEM leukemia, 25%. In addition, the growth is 5.78% (active) in the assay on MOLT-4 leukemia; 1.26% (active) with SR leukemia; 0.284% (active) in the assay with OVCAR-8 ovarian; 41.3% with OVCAR-5 ovarian; -58.1% (active) in the assay with OVCAR-4 ovarian; -54.2% (active) in the assay on SK-OV-3 ovarian. Moreover, the growth in the assay on IGROV1 ovarian was -11.7% (active); in the assay on OVCAR-3 ovarian, -33.7% (active); with HS 578T breast it was -8.85% (active); in the assay on NCI/ADR-RES ovarian, 7.25% (active).

As for `Nc1nc(Cl)nc2c1ncn2C1O[C@H](CO)[C@@H](O)[C@@H]1F` (stereo partly drawn), the growth in the assay with EKVX NSCLC is 38.1%; in the assay on SN12C renal, 14.5%; in the assay with UO-31 renal it was 0.968% (active); in the assay on TK-10 renal, 64.5%; with ACHN renal, 3.32% (active); in the assay on CAKI-1 renal it was -25.9% (active). Besides, the growth in the assay on A498 renal was 15.6%; with CCRF-CEM leukemia, 2.64% (active); in the assay with MOLT-4 leukemia it was -4.67% (active); in the assay with SR leukemia it was 7.7% (active); in the assay with RPMI-8226 leukemia, 105%; in the assay on OVCAR-8 ovarian, 27.1%. Moreover, the growth in the assay on OVCAR-5 ovarian is 47.4%; in the assay with OVCAR-4 ovarian it was 80.2%; in the assay with SK-OV-3 ovarian, 34.5%; in the assay with IGROV1 ovarian it was 53%; in the assay with OVCAR-3 ovarian it was 60.7%; in the assay on HS 578T breast, 82.5%. Besides, in the assay on NCI/ADR-RES ovarian, the growth is 16.6%.

For `Cc1ccc(NC(=O)N2CCCCC2)cc1[N+](=O)[O-]`, the growth is 119% in the assay with SK-MEL-2 melanoma; 106% with SN12C renal; 77.6% in the assay on UO-31 renal; 95% with ACHN renal; 107% in the assay with A498 renal; 7.44% (active) in the assay on CCRF-CEM leukemia. Further, the growth in the assay on MOLT-4 leukemia was 137%; with SR leukemia it was 39.3%; in the assay on RPMI-8226 leukemia it was 41.7%; in the assay on OVCAR-8 ovarian, 72.2%; in the assay with OVCAR-5 ovarian it was 101%; in the assay on OVCAR-4 ovarian, 111%. Besides, the growth with SK-OV-3 ovarian was 112%; in the assay on IGROV1 ovarian, 87.3%; in the assay with OVCAR-3 ovarian, 115%; with HS 578T breast, 54.8%; with NCI/ADR-RES ovarian it was 95.4%.

On to `CC(=O)O[C@@]12CO[C@@H]1C[C@H](O)[C@@]1(C)C(=O)[C@H](O)C3=C(C)[C@@H](OC(=O)[C@H](O)[C@@H](NC(=O)OC(C)(C)C)c4ccccc4)C[C@@](O)([C@@H](OC(=O)c4ccccc4)C12)C3(C)C` (stereo partly drawn), for which the growth in the assay on EKVX NSCLC was 59%; in the assay on SN12C renal, 56.3%; in the assay with UO-31 renal it was 33.5%; in the assay with TK-10 renal it was 42.1%; with ACHN renal, 56.9%; in the assay on CAKI-1 renal, 4.8% (active). The growth was 22.6% in the assay on A498 renal; 29.9% in the assay with CCRF-CEM leukemia; 25.4% in the assay on MOLT-4 leukemia; 11.1% with SR leukemia; 25.4% in the assay with RPMI-8226 leukemia; 38.4% in the assay with OVCAR-8 ovarian. Also, the growth is 40.1% with OVCAR-5 ovarian; 58% in the assay with OVCAR-4 ovarian; 47.3% in the assay with SK-OV-3 ovarian; 39.2% with IGROV1 ovarian; 7.26% (active) in the assay with OVCAR-3 ovarian; 12.3% with HS 578T breast. Moreover, the growth with NCI/ADR-RES ovarian is -21.2% (active).

Regarding `COc1cc(-c2ccc(N=Nc3ccc4c(S(=O)(=O)O)ccc(N)c4c3O)c(OC)c2)ccc1N=Nc1ccc2c(S(=O)(=O)O)ccc(N)c2c1O`, the growth was 102% in the assay on SK-MEL-2 melanoma; 123% with SN12C renal; 121% in the assay on TK-10 renal; 103% in the assay on ACHN renal; 124% in the assay with A498 renal; 105% in the assay with CCRF-CEM leukemia. Also, the growth in the assay on MOLT-4 leukemia is 122%; in the assay with SR leukemia, 146%; in the assay with RPMI-8226 leukemia, 115%; in the assay with OVCAR-8 ovarian it was 99.6%; in the assay with OVCAR-5 ovarian it was 111%; in the assay with OVCAR-4 ovarian, 98.4%. Besides, the growth was 91.4% with SK-OV-3 ovarian, 109% with OVCAR-3 ovarian, 124% with HS 578T breast and 109% in the assay with NCI/ADR-RES ovarian.

On to `CCc1c2c(nc3ccc(OC(=O)N4CCC(N5CCCCC5)CC4)cc13)-c1cc3c(c(=O)n1C2)COC(=O)[C@]3(O)CC`, for which the growth was 67.2% in the assay with EKVX NSCLC; 16.2% in the assay on SN12C renal; 11.6% with UO-31 renal; 81.6% in the assay with TK-10 renal; 1.66% (active) in the assay with ACHN renal; -17.4% (active) with CAKI-1 renal. Also, the growth in the assay with A498 renal was 9.23% (active); with CCRF-CEM leukemia, 5.44% (active); in the assay with MOLT-4 leukemia, -20.6% (active); in the assay on SR leukemia it was 1.34% (active); in the assay with RPMI-8226 leukemia, 60.8%; with OVCAR-8 ovarian it was 28.1%. Besides, the growth with OVCAR-5 ovarian is 70.4%; in the assay with OVCAR-4 ovarian, 62.4%; with SK-OV-3 ovarian it was 25.9%; in the assay on IGROV1 ovarian, 49.9%; with OVCAR-3 ovarian, 33%; in the assay on HS 578T breast it was 102%. In addition, the growth in the assay on NCI/ADR-RES ovarian was 24.5%.

Turning to `CC(C)Cc1ccc([C@H](C)C(=O)O)cc1`, the growth is 104% in the assay with EKVX NSCLC; 103% with SN12C renal; 86.5% with UO-31 renal; 100% in the assay with TK-10 renal; 108% with ACHN renal; 93.7% in the assay with CAKI-1 renal. Besides, the growth in the assay with A498 renal was 99.1%; in the assay with CCRF-CEM leukemia, 102%; with MOLT-4 leukemia it was 90.5%; in the assay with SR leukemia, 99.9%; in the assay with RPMI-8226 leukemia, 115%; in the assay on OVCAR-8 ovarian it was 107%. Besides, the growth is 107% in the assay with OVCAR-5 ovarian; 115% in the assay on OVCAR-4 ovarian; 119% in the assay on SK-OV-3 ovarian; 116% in the assay with IGROV1 ovarian; 111% in the assay on OVCAR-3 ovarian; 110% in the assay on HS 578T breast. For the same compound, in the assay with NCI/ADR-RES ovarian, the growth was 108%.

For `CCN(CC)CCCC(C)N=C(C1=C(C(=NC(C)CCCN(CC)CC)c2cccc(OC)c2)C(=O)NC1=O)c1cccc(OC)c1` (stereo not drawn), the growth in the assay with SK-MEL-2 melanoma was -53.7% (active); in the assay with UO-31 renal it was -97.2% (active); in the assay with TK-10 renal it was -31.1% (active); in the assay on ACHN renal, -64% (active); in the assay with CAKI-1 renal, -57.9% (active); in the assay on A498 renal, 18.7%. In addition, the growth with CCRF-CEM leukemia is -21.4% (active); in the assay with MOLT-4 leukemia it was -15.7% (active); in the assay on SR leukemia it was 2.6% (active); in the assay on RPMI-8226 leukemia, -30.6% (active); in the assay with OVCAR-8 ovarian, -11.3% (active); with OVCAR-5 ovarian, -3.07% (active). Moreover, the growth is -23.5% (active) in the assay with OVCAR-4 ovarian; 9.81% (active) in the assay on SK-OV-3 ovarian; -17.7% (active) in the assay with OVCAR-3 ovarian; 16.4% in the assay on HS 578T breast; 4.23% (active) in the assay with NCI/ADR-RES ovarian.
